Data: PubChem BioAssay (NCI)
The panel holds about 83,000 compounds, 20% with a hit somewhere; the sample as a whole holds those more often.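 Interpretation: 100, growth as untreated; towards 0, rising growth inhibition; 0, no net growth; 0 to -100, cell death. Compounds scoring below 10 were considered active.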 Unmarked numbers belong to inactive results. Activity calls are given as the source filed them.

Tests used:
Test in all cases: NCI-60 one-dose screen, 48 h (100 = growth as untreated, 0 = no growth, -100 = all killed)
Conditions in all cases: 10 µM unless noted
EKVX NSCLC = test system: EKVX NSCLC
SN12C renal = test system: SN12C renal
UO-31 renal = test system: UO-31 renal
TK-10 renal = test system: TK-10 renal
ACHN renal = test system: ACHN renal
CAKI-1 renal = test system: CAKI-1 renal
CCRF-CEM leukemia = test system: CCRF-CEM leukemia
MOLT-4 leukemia = test system: MOLT-4 leukemia
SR leukemia = test system: SR leukemia
A498 renal = test system: A498 renal

SMILES | growth (EKVX NSCLC) [%] | growth (SN12C renal) | growth (UO-31 renal) | growth (TK-10 renal) [%] | growth (ACHN renal) | growth (CAKI-1 renal) | growth (CCRF-CEM leukemia) | growth (MOLT-4 leukemia) | growth (SR leukemia) | growth (A498 renal)
COc1ccc(C2=C(c3cccc(OC)c3)C(=O)c3ccc(C)nc3C2=O)cc1 | 75.3 | 40.6% | 25.4% | 93.8 | 33.6% | 34.2% | 19.1% | -31.5% (active) | 28.5% | 
Cc1ccc2c(n1)C(=O)C(Oc1ccc(Br)cc1)=CC2=O | 104 | 93.5% | 84.3% | 103 | 7.34% (active) | 97.5% | 62% | 87.9% | 92.1% | 
CC[C@H](C)[C@@H](C(=O)OC)n1cc(CNC(=O)[C@@H](Cc2ccccc2)NC(=O)OCc2ccccc2)nn1 | 92.6 | 94.6% | 76.7% | 101 |  | 83.4% | 85.1% | 69.1% | 103% | 83.3%
O=C(/C=C/c1ccccc1)c1ccc(Nc2nc(NCCO)nc(Nc3ccc(Cl)cc3)n2)cc1 | 74.2 | 94.1% | 66.7% | 98.5 | 74.1% | 79.2% | 60.6% | 74.3% | 23.1% | 
C=C[C@@H]1CCC/C=C/[C@@H]2C[C@H](O)C[C@H]2[C@H](O)/C=C/C(=O)O1 | 16.9 | 13.3% | 6.14% (active) | 15.5 |  | 10.4% |  | -9.66% (active) | -15.1% (active) | -17.9% (active)
CCCCN1CCN(c2ccc3nc(-c4ccc5nc(-c6ccc(OCC)cc6)[nH]c5c4)[nH]c3c2)CC1 | 92.9 | 76.9% | 100% | 86.8 | 63.9% | 51.2% | 20.5% | 56.9% | -1.98% (active) | 
COc1cc(C(C)n2cc(-c3ccccc3)nn2)ccc1OC1CCCCC1 (stereo not drawn) |  | 67.7% | 56.9% | 75.3 | 51.1% | 48.7% | 55.3% | 50.1% |  | 49.3%
CCOC(=O)c1cc2c(n1Cc1cc(OC)cc(OC)c1)-c1oncc1CCC2 |  | 38.3% | 18.5% | 56.6 | 37.6% | 42.2% | 9.16% (active) | 18% | 9.52% (active) | -14.5% (active)
CCN(CC)CCCNc1ccnc2cc3ccccc3cc12 |  | 87.6% | 106% | 83.8 | 70.7% | 75.3% | 91.1% | 87.3% | 77.5% | 94%
CCOC(=O)C1=C(C)N=c2s/c(=C\c3ccccc3O)c(=O)n2C1c1ccc(OC)c2ccccc12 (stereo not drawn) |  | 47.3% | -18.3% (active) | 10.8 | 33.5% | -11.4% (active) | 2.51% (active) | -9.58% (active) | -18.4% (active) | 17.6%
CCCCCCC(O)(c1ccc(F)cc1)C(CN1CCOCC1)c1ccccc1 (stereo not drawn) |  | 35.3% | 19.4% | 34.2 | 23.7% | 33.1% | 18.1% | 17.7% | 23.2% | 50%
O=C(O)CCC(=O)c1ccc(C2CCCCCC2)cc1 |  | 99.5% | 80.4% | 99.1 | 97.1% | 97.4% | 101% | 87.3% | 93.8% | 89.2%
COc1ccc(C2NCCc3c2[nH]c2ccccc32)cc1CN1CCN(c2ccc(F)cc2)CC1 (stereo not drawn) |  | 55.6% | 2.15% (active) | 56.6 | 64.7% | 28.8% | 16.3% | 23.6% | 19.9% | 89.8%
Cc1ccc(F)cc1NC(=O)c1cc(Cl)ccc1Nc1ccccc1 |  | 32.1% | 23.7% | 63 | 42.3% | 48.2% | 45.8% | 29% | 44.2% | 89.1%
O=C(CSc1ncccc1C(=O)O)Nc1ccc(Oc2ccccc2)cc1 |  | 102% | 78.1% | 105 | 107% | 95.8% | 99.6% | 84.6% | 78.2% | 96.7%
CCOC(=O)C1(C(=O)OCC)N=C(c2ccccc2)C=C1c1ccccc1 |  | 89.8% | 76% | 112 | 87.7% | 83.1% | 77.5% | 81.1% | 69.7% | 84.4%
COc1ccc(-c2nc(-c3ccccn3)c(-c3ccccn3)n2CC(C)C)cc1OC1CCCC1 |  | 8.15% (active) | -13.8% (active) | 28.5 | 16.8% | 10.5% | 1.08% (active) | -31.7% (active) |  | -14.3% (active)
COc1ccc(-c2nsc3c2NC(=O)CC3c2cccc(OC)c2)cc1 (stereo not drawn) |  | 66.9% | 46.3% | 61.9 | 55.1% | 32.9% | 14.2% | 32.2% | 24.3% | 27.4%
O=C(Nc1ccsc1C(=O)NC1CCCCC1)c1ccc(F)cc1 |  | 98.3% | 94.4% | 114 | 101% | 95.6% | 66.6% | 95.6% | 79.4% | 95.5%
COc1ccc(C(=O)Nc2ccc3nc(N4CCCCC4)cc(C)c3c2)cc1OC |  | 88.8% | 98.7% | 104 | 94.9% | 88.4% | 54.8% | 49% | 33.1% | 35.5%
O=NN(C(=O)NC1CCC(C(=O)O)CC1)C1CCC(C(=O)O)CC1 (stereo not drawn) |  | 103% | 92.8% | 110 | 100% | 90.2% | 91.9% | 102% | 95% | 103%
Nc1ccn(C2O[C@H](CO)[C@@H](O)[C@H]2O)c(=O)n1 (stereo partly drawn) |  | 54.9% | 100% | 125 | 79.5% | 91.3% | 29.2% | 57.1% | 2.99% (active) | 106%
CCOc1c(Br)cc(C2C(C(=O)OC)=CN(C)C=C2C(=O)OC)cc1OC |  | 78% | 38.2% | 69.3 | 64.4% | 75.8% | 72.7% | 59.6% | 8.75% (active) | 99%
COc1ccc(-c2nnc(COc3ccc(C(=O)/C=C/c4ccco4)cc3)o2)cc1 |  | 68.1% | 53.5% | 95.3 | 85.9% | 67.2% | 10.7% | 41.9% | 0.0515% (active) | 115%
FC(F)(F)c1cccc(CNC2CCN(CCc3ccccc3)CC2)c1 |  | 85.4% | 56.3% | 79.8 | 90.7% | 60.2% | 13.2% | 54.3% | 29.3% | 60.4%
CCOC(=O)C1(Cc2ccccc2)CCN(Cc2cccc(OC)c2O)CC1 |  | 10.7% | -11.8% (active) | 36.7 | 10.8% | -11.3% (active) | 9.78% (active) | 9.72% (active) | 7.58% (active) | 21.2%
CCOC(=O)c1cc2c(n1Cc1cccc(OC)c1)-c1oncc1CCC2 |  | 56.7% | 16.7% | 48.1 | 47.3% | 29.6% | 3.19% (active) | 35.8% | 10.1% | 6.51% (active)
Cc1ccc(OCCCCCCNCCO)c(C)c1 |  | 7.94% (active) | -21% (active) | 28.9 | 15.3% | -8.91% (active) | 7.2% (active) | 10.6% | 11.2% | 35.3%
NC1(N2SC(S)=C3CCCC=C32)CCCCC1 |  | 104% | 78.6% | 99.5 | 102% | 97% | 105% | 87% | 86.9% | 101%
